# Source: PubChem BioAssay (NCI)
# About 83,000 compounds went through this panel and 20% of them were active in at least one assay; those are over-represented in the sample as a whole.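 96-well plates, one dose, 48 hours. Percent growth reported; active if below 10.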 The source made the active and inactive calls.
# Test system: MDA-MB-468 breast
# Assay: NCI-60 one-dose screen, 48 h (100 = growth as untreated, 0 = no growth, -100 = all killed)
# Conditions: 10 µM unless noted
row,SMILES,growth
1,Fc1ccc(-c2cn3c(nc4ccccc43)c(-c3ccccc3)n2)cc1,82.8% (inactive)
2,CCCc1c(OC(=O)c2ccccc2)nc2[nH]c(=O)sc2c1C,84.4% (inactive)
3,Cn1c(COC(=O)NCCN2CCOCC2)nc2c(N3CCOCC3)nc(-c3ccccc3)nc21,-69.1% (active)
4,COc1cc2nc(Cl)nc(Nc3cccc(C(=O)/C=C/c4ccc(F)cc4)c3)c2cc1OC,74.3% (inactive)
5,Cc1cc(=O)n2nnc3c4ccccc4ccc3n12,15.5% (inactive)
6,C=C(CN=[N+]=[N-])[C@@H]1CC[C@]2(C)[C@H](CC[C@@H]3[C@H]4[C@H]5OC(=O)[C@@]4(CCC5(C)C)CC[C@]32C)[C@@]1(C)CCC#N,72.3% [100 µM] (inactive)
7,CCn1cc2c(cc1=O)-c1nc3ccccc3c3ccnc(c13)C2=O,72.3% (inactive)
8,C=C(C=O)[C@@H]1CC[C@]2(COC(C)=O)CC[C@]3(C)C(CC[C@@H]4[C@@]5(C)CC[C@H](OC(C)=O)C(C)(C)[C@@H]5CC[C@]43C)[C@@H]12 (stereo not given in full),5.16% (active)
9,COc1ccc(-c2nc3sccn3c2/C=C/C(=O)c2cc(OC)c(OC)c(OC)c2)cc1,53.6% (inactive)
10,CC(C)n1cnc2c(=S)nc[nH]c21,104% (inactive)
11,Cc1cc(N=O)cc(C(C)(C)C)c1O,91% (inactive)
12,CC(C)C[C@H]1C(=O)O[C@H](C(C)C)C(=O)N(C)[C@@H](C(C)C)C(=O)O[C@H](C(C)C)C(=O)N(C)[C@@H](C(C)C)C(=O)O[C@H](C(C)C)C(=O)N1C,-7.13% (active)
13,COc1cc(C2CC(c3cccc(Nc4ccncc4)c3)=Nc3c(N)ncnc3N2)cc(OC)c1OC (stereo not given),47.6% (inactive)
14,CN1CCN(c2ccc(-c3cc4c(Nc5ccc(F)c(Cl)c5)ncnn4c3)cn2)CC1,70.1% (inactive)
15,Cc1ccc(S(=O)(=O)c2ccc3[nH]c(=O)[nH]c(=O)c3c2)cc1,102% (inactive)
16,COc1ccc(-c2nc(-c3cn(C)c4ncccc34)cs2)cc1,-6.3% [100 µM] (active)
17,NS(=O)(=O)Oc1ccc2nc(Nc3ccc(F)c(F)c3)ccc2c1,96.9% (inactive)
18,COc1ccc(-c2cc(-c3ccc(Nc4nc(Nc5ccccc5)nc(Nc5ccc(Cl)cc5)n4)cc3)nc(N)n2)cc1,87.4% (inactive)
19,Cc1cc2cccnc2c2ncccc12,-20.5% (active)
20,Nc1nc(N)c2c(n1)NC(c1cccc(Nc3ccnc4cc(C(F)(F)F)ccc34)c1)CC(c1ccc(F)cc1)=N2 (stereo not given),18% (inactive)

row,SMILES,growth
1,CC(C)(C)[Si](C)(C)OCC1OC(n2cnc3c(N)ncnc32)CC1OS(C)(=O)=O (stereo not given),99.7% (inactive)
2,COc1ccc(Cn2cc(Cn3c(=O)c(-c4nc5ccccc5[nH]4)cc4ccccc43)nn2)c(OC)c1OC,13.6% (inactive)
3,N#Cc1nc(-c2ccccc2)oc1S(=O)(=O)N1CCN(c2ccccc2)CC1,98.3% (inactive)
4,N=c1c2c(-c3ccccc3)c(-c3ccccc3)oc2ncn1NC(=O)c1cccnc1,105% (inactive)
5,Cc1noc(C)c1C(=O)OCc1coc2ccccc2c1=O,24.5% (inactive)
6,CCCCc1oc2ccccc2c1C(=O)c1ccc(O)cc1,78.4% (inactive)
7,N/N=C(/Cc1ccccc1)NNC(N)=S,115% (inactive)
8,COc1cnc2c(c1)C(=O)c1c-2n(CCCN2CCOCC2)c(=O)c2cc(F)ccc12,-50.1% (active)
9,COc1ccc(-c2cnc(SCC(=O)Nc3ccc(-c4nc5ccccc5s4)cc3)n2-c2ccc(OC)cc2)cc1,-12.7% (active)
10,O=C(Cc1ccccc1)NNc1nc(Cl)nc(N2CCN(C(c3ccccc3)c3ccccc3)CC2)n1,38.2% (inactive)
11,CCOC(=O)c1c(-c2ccc(C)cc2)c(C#N)c(=O)n(-c2cccc(C(F)(F)F)c2)c1N,99.9% (inactive)
12,CCN1CCN(Cc2ccc(C(=O)Nc3ccc(C)c(Oc4ccc(-c5[nH]nc6ncnc(N)c56)cc4)c3)cc2C(F)(F)F)CC1,118% (inactive)
13,COc1ccc(-c2c3c(nc4n[nH]c(-c5ccc(Cl)cc5)c24)-c2ccccc2C(=O)C3=O)cc1,-9.02% (active)
14,CC(=O)c1cnc2ccc(-c3cc(Cl)c(O)c(Cl)c3)nc2c1NC1CCC(CN(C)C)CC1 (stereo not given),-62% [2.5 µM] (active)
15,Cc1ccc(C(=O)Nc2ccc(CN3CCN(C)CC3)c(C(F)(F)F)c2)cc1C#Cc1cncc2ncccc12,37.3% (inactive)
16,Nc1cc2nc3ccccc3sc-2cc1=O,72.9% (inactive)
17,COc1ccc(Nc2ncccc2C(=O)NCc2cn(Cc3cccc(Oc4ccccc4)c3)nn2)cc1,4.17% (active)
18,COc1ccc(-c2nnc(NC(=O)CN3CCN(c4cc5c(cc4F)c(=O)c(C(=O)O)cn5C4CC4)CC3)s2)cc1OC,93% (inactive)
19,CC(=O)Nc1ccc2c(c1)/C(=C\C=C/c1ccc([N+](C)(C)C)cc1)c1ccccc1-2,21.5% (inactive)
20,CC(=O)O[C@H]1CC[C@]2(C)[C@H]3CC=C4[C@@H]5[C@H](C)[C@@H](C)CC[C@]5(C(=O)NCCNCCNCCN)CC[C@@]4(C)[C@]3(C)CC[C@H]2C1(C)C,69.2% (inactive)
